Reference: the supplement of paper PMC11732987, “Enantioselective OTUD7B fragment discovery through chemoproteomics screening and high-throughput optimisation” (Communications Chemistry, 2025)

Legend:
Assay in all cases: log2 ratio of Biotin-Ahx-Ub-VS probe labelling (fragment/DMSO); higher = less target engagement (more negative = stronger competition), active = hit call of the paper (q ≤ 0.05, log2 ratio ≤ -1)
Conditions in all cases: compound concentration: 200 uM; treatment time: 3 h
[1] = target: T1, USP19 (UniProt O94966)
T1 sequence (whole entry): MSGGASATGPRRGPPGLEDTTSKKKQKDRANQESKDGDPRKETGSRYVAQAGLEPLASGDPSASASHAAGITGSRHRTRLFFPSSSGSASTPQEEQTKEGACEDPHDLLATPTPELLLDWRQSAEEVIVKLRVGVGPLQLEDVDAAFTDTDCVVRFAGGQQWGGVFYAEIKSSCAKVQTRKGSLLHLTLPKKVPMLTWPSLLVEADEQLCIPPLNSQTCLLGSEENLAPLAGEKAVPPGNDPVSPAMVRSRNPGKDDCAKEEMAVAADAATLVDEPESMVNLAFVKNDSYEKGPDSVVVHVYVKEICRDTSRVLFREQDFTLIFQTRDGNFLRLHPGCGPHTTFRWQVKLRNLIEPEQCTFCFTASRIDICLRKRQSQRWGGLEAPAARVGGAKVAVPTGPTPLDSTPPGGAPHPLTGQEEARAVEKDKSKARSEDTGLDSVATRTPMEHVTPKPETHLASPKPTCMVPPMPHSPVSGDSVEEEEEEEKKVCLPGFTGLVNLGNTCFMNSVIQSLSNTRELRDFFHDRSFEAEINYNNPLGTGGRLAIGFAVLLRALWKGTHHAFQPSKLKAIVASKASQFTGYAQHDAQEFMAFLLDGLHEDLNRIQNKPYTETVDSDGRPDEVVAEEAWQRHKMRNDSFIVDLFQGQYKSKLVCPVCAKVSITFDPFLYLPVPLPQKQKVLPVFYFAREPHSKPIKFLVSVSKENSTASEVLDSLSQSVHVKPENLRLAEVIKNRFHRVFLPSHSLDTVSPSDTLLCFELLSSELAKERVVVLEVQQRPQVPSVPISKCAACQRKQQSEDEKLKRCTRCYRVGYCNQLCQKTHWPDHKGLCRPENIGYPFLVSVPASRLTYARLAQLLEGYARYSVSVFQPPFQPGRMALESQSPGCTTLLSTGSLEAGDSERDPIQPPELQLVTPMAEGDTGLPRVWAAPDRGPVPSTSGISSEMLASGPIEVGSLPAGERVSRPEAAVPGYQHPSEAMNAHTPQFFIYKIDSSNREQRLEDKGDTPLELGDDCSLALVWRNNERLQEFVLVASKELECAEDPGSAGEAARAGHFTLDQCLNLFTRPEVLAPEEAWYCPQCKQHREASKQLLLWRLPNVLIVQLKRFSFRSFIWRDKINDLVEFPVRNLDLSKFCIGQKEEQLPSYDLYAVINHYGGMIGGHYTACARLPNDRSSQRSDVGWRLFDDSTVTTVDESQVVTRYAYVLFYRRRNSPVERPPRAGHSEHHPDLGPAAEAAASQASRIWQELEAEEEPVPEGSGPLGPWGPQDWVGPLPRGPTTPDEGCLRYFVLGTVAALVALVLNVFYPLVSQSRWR
Outline: (§1)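 HEK293T lysate (495 µg per sample, in Tris/CHAPS/IGEPAL buffer with protease inhibitors) was treated in triplicate with fragment at 200 µM or with DMSO for 3 h. It was then treated with Biotin-Ahx-Ub-VS (0.5 µM final) for 1 h. Labelled DUBs were NeutrAvidin-enriched, digested with LysC and trypsin, and run by diaPASEF LC-MS/MS. Spectronaut label-free quantities were global-median-normalised. Values are average log2 ratios fragment/DMSO by unpaired t-test, using proteins with ≥2 unique peptides.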

[2] = target: USP24 (UniProt Q9UPU5)
Outline: as §1

[3] = target: T2, USP25 (UniProt Q9UHP3)
T2 sequence (whole entry): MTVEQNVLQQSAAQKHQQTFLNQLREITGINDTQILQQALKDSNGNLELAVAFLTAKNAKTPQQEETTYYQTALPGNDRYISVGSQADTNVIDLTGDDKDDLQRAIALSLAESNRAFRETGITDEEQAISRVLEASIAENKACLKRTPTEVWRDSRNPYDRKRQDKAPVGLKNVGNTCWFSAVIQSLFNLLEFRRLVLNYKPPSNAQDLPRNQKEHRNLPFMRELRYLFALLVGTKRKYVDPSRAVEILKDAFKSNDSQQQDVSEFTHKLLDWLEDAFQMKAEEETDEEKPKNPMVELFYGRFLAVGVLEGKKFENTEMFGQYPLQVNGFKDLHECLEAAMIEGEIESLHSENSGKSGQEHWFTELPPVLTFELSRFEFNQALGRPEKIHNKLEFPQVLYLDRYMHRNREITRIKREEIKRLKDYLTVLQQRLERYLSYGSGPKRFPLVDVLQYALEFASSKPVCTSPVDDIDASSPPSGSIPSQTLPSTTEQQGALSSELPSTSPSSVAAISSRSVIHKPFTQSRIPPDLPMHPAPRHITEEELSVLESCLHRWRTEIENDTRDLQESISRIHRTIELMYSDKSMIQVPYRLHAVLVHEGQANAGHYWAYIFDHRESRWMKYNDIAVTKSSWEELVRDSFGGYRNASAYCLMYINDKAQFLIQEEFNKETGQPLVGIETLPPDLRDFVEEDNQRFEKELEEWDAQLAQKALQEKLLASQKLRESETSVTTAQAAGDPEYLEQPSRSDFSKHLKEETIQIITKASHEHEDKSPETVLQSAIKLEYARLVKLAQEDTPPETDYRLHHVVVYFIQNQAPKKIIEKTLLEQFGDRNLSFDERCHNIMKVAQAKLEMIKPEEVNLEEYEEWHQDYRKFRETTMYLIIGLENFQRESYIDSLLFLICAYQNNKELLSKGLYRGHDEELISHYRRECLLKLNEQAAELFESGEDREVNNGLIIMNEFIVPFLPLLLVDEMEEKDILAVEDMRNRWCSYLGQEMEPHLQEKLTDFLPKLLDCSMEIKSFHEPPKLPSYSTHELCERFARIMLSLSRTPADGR
Outline: as §1

[4] = target: T3, USP28 (UniProt Q96RU2)
T3 sequence (whole entry): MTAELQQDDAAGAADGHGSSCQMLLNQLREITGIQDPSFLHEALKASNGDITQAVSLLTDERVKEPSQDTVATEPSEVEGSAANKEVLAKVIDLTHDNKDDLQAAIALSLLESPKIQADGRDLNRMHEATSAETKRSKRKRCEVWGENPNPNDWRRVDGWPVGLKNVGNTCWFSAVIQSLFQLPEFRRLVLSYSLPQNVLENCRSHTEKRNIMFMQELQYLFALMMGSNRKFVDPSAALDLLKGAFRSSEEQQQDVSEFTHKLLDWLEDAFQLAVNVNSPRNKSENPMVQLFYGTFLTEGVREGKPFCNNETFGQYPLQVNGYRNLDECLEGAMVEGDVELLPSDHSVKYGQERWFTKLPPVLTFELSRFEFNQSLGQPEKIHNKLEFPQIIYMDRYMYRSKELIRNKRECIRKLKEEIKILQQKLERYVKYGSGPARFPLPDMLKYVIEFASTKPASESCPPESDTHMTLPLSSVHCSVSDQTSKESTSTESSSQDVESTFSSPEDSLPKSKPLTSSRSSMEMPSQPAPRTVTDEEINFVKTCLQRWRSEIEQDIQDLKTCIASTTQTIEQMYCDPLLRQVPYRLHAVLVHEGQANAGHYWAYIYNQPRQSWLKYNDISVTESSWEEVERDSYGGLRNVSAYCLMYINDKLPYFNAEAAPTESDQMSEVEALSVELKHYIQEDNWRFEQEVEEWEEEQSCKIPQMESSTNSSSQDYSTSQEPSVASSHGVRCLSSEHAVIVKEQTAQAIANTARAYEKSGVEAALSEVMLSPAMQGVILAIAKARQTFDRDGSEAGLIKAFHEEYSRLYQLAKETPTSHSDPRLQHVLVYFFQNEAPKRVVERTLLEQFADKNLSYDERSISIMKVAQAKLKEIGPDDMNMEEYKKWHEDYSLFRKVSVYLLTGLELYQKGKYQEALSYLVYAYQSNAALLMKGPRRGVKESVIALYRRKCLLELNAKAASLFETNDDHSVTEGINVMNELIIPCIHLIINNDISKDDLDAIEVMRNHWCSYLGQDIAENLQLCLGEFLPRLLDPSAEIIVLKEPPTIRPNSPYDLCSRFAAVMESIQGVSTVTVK
Outline: as §1

Measured: log2 ratio of Biotin-Ahx-Ub-VS probe labelling

USP24, sequence (Q9UPU5 whole entry): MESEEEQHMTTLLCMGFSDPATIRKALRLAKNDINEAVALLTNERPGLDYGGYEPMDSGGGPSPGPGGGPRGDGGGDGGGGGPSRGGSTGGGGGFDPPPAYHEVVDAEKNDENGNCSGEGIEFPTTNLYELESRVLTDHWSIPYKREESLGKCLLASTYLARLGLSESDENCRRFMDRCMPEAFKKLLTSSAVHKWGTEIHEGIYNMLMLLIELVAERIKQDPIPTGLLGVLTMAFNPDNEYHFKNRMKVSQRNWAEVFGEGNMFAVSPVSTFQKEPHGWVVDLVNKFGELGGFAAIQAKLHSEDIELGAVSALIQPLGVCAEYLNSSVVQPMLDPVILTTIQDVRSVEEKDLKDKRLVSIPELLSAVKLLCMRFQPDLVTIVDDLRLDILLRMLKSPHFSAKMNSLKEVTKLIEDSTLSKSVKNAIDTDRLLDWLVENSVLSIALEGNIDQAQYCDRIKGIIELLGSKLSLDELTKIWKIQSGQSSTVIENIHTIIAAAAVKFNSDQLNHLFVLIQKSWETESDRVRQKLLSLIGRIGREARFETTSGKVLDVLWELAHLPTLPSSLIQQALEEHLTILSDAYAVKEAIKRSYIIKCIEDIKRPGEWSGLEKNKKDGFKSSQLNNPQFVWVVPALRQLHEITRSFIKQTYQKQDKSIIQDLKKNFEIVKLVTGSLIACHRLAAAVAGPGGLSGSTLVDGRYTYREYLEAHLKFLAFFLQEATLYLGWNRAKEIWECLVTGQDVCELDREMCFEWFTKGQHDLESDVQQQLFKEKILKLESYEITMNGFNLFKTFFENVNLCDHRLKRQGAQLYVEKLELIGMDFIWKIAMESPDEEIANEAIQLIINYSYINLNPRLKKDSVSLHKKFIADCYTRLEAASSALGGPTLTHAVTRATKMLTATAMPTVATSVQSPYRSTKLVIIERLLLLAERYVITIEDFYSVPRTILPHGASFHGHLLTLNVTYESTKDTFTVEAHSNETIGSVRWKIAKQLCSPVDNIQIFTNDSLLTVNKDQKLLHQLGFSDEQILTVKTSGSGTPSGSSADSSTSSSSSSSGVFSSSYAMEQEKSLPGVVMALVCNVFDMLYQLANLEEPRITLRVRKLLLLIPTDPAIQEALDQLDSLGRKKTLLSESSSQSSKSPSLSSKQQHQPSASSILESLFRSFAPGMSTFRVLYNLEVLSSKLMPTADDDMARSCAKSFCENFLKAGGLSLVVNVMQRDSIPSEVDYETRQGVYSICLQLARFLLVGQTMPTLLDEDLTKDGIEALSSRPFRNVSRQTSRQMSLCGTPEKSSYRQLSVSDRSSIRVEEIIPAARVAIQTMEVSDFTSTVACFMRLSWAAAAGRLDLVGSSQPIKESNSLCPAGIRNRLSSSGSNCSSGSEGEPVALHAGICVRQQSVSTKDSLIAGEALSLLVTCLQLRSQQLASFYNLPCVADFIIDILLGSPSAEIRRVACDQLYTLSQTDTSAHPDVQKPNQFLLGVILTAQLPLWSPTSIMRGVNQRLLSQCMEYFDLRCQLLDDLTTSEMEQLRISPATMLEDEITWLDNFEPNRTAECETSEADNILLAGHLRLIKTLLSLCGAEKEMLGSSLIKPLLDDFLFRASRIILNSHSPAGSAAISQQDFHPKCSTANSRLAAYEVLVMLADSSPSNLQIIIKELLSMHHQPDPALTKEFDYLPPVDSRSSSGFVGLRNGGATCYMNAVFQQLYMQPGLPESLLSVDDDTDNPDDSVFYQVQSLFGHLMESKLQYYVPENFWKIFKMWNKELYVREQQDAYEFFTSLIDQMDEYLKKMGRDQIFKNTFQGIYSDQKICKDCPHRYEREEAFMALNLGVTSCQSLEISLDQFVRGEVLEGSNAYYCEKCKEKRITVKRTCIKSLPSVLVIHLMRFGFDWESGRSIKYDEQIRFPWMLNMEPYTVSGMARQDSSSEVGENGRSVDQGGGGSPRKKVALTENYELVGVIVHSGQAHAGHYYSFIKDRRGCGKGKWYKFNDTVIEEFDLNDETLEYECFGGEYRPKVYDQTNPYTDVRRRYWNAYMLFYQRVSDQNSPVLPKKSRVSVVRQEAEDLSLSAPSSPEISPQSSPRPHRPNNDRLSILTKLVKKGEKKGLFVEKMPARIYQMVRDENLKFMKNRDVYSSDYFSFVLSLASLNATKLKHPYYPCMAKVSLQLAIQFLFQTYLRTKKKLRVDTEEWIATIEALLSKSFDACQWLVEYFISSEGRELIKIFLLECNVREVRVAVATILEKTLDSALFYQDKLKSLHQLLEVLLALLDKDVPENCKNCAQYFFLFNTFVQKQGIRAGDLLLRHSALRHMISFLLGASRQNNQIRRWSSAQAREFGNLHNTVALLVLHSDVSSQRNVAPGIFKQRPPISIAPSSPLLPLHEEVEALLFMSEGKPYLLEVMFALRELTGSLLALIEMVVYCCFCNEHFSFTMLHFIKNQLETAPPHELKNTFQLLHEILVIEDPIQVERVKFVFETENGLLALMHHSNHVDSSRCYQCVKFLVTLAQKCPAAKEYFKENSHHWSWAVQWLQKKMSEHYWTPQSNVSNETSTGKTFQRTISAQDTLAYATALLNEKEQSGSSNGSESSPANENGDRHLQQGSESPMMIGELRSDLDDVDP

O=C(CCl)NC1CCS(=O)(=O)c2ccccc21 (centres undefined)
inactive: [1] -0.237 | [2] -0.183 | [3] -0.461 | [4] -0.943
